Data as given in PubChem BioAssay AID652126 (The Scripps Research Institute Molecular Screening Center, 2013).
The whole screen tested about 370,000 compounds, of which about 3,700 (1%) were called active. The full list was thinned out, with actives kept by preference. A number with no mark means an inactive call.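 Rule for the calls: active = activation above the mean over all tested compounds plus 3 SD (cut at about 0.9% in these data); inactive = the rest.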

Test system: Nuclear hormone receptor DAF-12 (Strongyloides stercoralis)
Test: S. stercoralis DAF-12 nuclear receptor activators, primary screen, cell-based, luminescence, HEK293, GRIP1 co-expression, lit1-tk-luc (AID 652126);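 note: 0% = DMSO-only wells and 100% = 3 µM delta7-dafachronic acid wells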
Settings: HEK293 ssDAF-12/GRIP1 lit1-tk-luc reporter, at 6.8 µM, active compounds read high, % of 3 µM dafachronic acid response

SMILES	activation
CCOC(=O)[C@]12CCCCC/C=C\1N(Cc1ccc(OC)cc1)C(=O)[C@H]2CC(=O)NCCCN1CCCC1=O	-0.74%
CCN(CC)S(=O)(=O)c1ccc(NC(=O)c2cnc(C)cn2)cc1	1.35% (active)
Clc1ccc(-c2cc(C3CCNCC3)[nH]n2)c(Cl)c1	-1.62%
O=C(c1c[nH]c2ccccc12)N1CCC(Oc2cccnc2)CC1	-1.03%
CCCCOCCCNC(=O)C[C@H]1C[C@@]2(C(=O)OC)C(=C[C@H](COCc3ccccc3)O[C@@H]2C)N(Cc2cccc3ccccc23)C1=O	-1.25%
COC(CNC(=O)[C@H](Cc1ccccc1)NC1(C(=O)NC2CCCCC2)CCCCC1)OC	-1.29%
COc1ccccc1C(=O)NC1CCCCN(C(C)C)C1=O (stereo not drawn)	-0.64%
Oc1cccc2ccc(/C=C/c3ccc(Br)s3)nc12	1.49% (active)
O=C(Nc1cccc(Cl)c1)c1cncn1-c1ccc(F)cc1	-1.04%
FC(F)(F)c1ccccc1Cc1c(-c2ccccc2)nc2c3ccccc3ccn12	-0.19%
O=C(Cn1nc(C(F)(F)F)c2c1CCC2)NCc1ccc(F)cc1	-0.8%
O=C1Nc2ccccc2C1=NN=Cc1ccco1	0.04%
C[C@H](C(=O)N(C)c1ccccc1)[C@@H](O)c1ccc(Cl)cc1	-1.24%
C=CCN1C(=O)[C@@H](CC(=O)N2CCN(C(=O)c3ccco3)CC2)[C@]2(C(=O)OC)CCCCC=C12	-0.85%
Fc1ccccc1-c1cc2cc3c(cc2cn1)OCO3	0.96% (active)
COc1ccc(Nc2nc(-c3ccccc3)cs2)cc1	4.09% (active)
O=C(c1cc(-c2ccc(O)cc2)on1)N1CCOCC1	1.22% (active)
COc1ccc(/C=N/Nc2ncnc3sc4c(c23)CCCC4)cc1O	-0.66%
Cc1nn(-c2ccccc2)c2c1C(c1cccc([N+](=O)[O-])c1)N(c1ccccc1)C(=O)N2 (stereo not drawn)	-2.08%
CC1CCN(c2ccc(S(=O)(=O)Nc3cc(C(=O)O)cc(C(=O)O)c3)cc2[N+](=O)[O-])CC1	-1.44%
O=S1(=O)CC(N2CCN(CCO)CC2)CN1Cc1cn(Cc2ccc(Cl)cc2)nn1 (stereo not drawn)	-0.54%
Cc1ccccc1CSc1nnc(Cn2c(=O)sc3ccccc32)n1C	-1.22%

SMILES	activation
O=C(Nc1ccccc1[N+](=O)[O-])C1C(c2ccccc2)=C1c1ccccc1	-1.13%
CC(=O)Nc1ccc(OC[C@@H](O)CN2CCC(C(O)(c3ccccc3)c3ccccc3)CC2)cc1	-0.46%
COC(=O)c1sccc1NC(=O)CCC1CCCC1	-0.73%
CCOC(=O)[C@]12CCCC=C1N(Cc1ccc(OC)cc1)C(=O)[C@@H]2CC(=O)NCc1cccs1	-1.35%
O=C(CSc1nnc(-c2ccccn2)n1-c1ccc(Cl)cc1)Nc1ccccc1-c1ccccc1	-1.33%
O=c1c2cc([N+](=O)[O-])ccc2nc2n1CCC2	-0.82%
C=C(C)C#CC(Cc1ccccc1)NCC1CC1 (stereo not drawn)	-1.12%
COc1ccc(C(=O)NCc2ccccc2C)cc1S(=O)(=O)NC1CCCC1	0.92% (active)
CCOC(=O)c1c(/N=C/c2cc(C)ccc2O)sc2c1CCC2	-1.3%
Cc1c(NC(=O)C(=O)N/N=C/c2cccs2)c(=O)n(-c2ccccc2)n1C	-1.41%
N#Cc1ccc(C2N=C(c3ccccc3)NO2)cc1 (stereo not drawn)	0.03%
O=C(Oc1ccc(-c2nc(-c3ccccn3)no2)cc1)c1ccccc1	-0.56%
C#CCNC(=O)C[C@H]1C[C@@]2(C(=O)OC)C(=C[C@H](C(C)C)O[C@@H]2C2CC2)N(Cc2ccco2)C1=O	-1.02%
Cc1ccc(C(=O)NNc2ncnc3ccccc23)cc1	1.85% (active)
COc1ccc(-n2c(COc3ccc(C)cc3)nnc2SCC(=O)Nc2ccc(Oc3ccccc3)cc2)cc1	-1.71%
c1ccc2sc(NN=C3CCCC3)nc2c1	1.21% (active)
COC(=O)C1CCN(C(=O)c2cc(=O)[nH]c3ccccc23)CC1	1.33% (active)
Cc1ccc(-c2nnc(SCC(=O)N/N=C/c3cccs3)n2-c2ccc(C)cc2)cc1	-0.75%
CC/C(O)=C1\C(=O)CC(C)(C)CC1=NCCc1nc2ccccc2[nH]1	-1.35%
Cc1ccc(-n2c(SCC(=O)Nc3ccc(S(=O)(=O)Nc4nccs4)cc3)nnc2-c2cccnc2)cc1	-1.03%
O=C(NCc1ccco1)C1CCCN(S(=O)(=O)c2ccc(Cl)s2)C1 (stereo not drawn)	0%
CCCn1nc(C(=O)NNC(=O)CSCC(=O)Nc2cc(C)on2)c2ccccc2c1=O	-0.87%

SMILES	activation
O=C(Nc1ccc2c(c1)OCCO2)C1c2ccccc2OCC(=O)N1Cc1ccccn1 (stereo not drawn)	-0.32%
COc1cccc(-c2cc3nc(NCCOc4ccccc4Cl)n(C)c(=O)c3s2)c1	-1.7%
O=C(Nc1cc(F)cc(F)c1)OC1CCC12CCC(c1ccccc1)CC2 (stereo not drawn)	-1.11%
COC(=O)C1CN(Cc2ccc(F)cc2)CCS(=O)(=O)N1Cc1ccc(Cl)cc1 (stereo not drawn)	-1.29%
COc1ccc(C(=O)NCC[N+](C)(C)C)cc1	-0.25%
C[C@@H]1CN([C@@H](C)CO)C(=O)c2cccc(NC(=O)Nc3cccc4ccccc34)c2O[C@H]1CN(C)S(=O)(=O)c1ccccc1F	-2.39%
O=C(CSc1nc2sc3c(c2c(=O)n1-c1ccccc1)CCCC3)NN=Cc1ccc(OCc2ccccc2)cc1	-0.96%
CCOc1ccc(-n2c(SCC(=O)Nc3cc(C)c(NC(=O)c4ccccc4)cc3OC)nnc2-c2cccc(Cl)c2)cc1	-1.5%
CCC(=O)/C(=C(/O)c1ccccc1)c1nc2ccccc2[nH]1	0.91% (active)
COc1ccc(C(=O)OCC(=O)NCC2CCCO2)cc1[N+](=O)[O-] (stereo not drawn)	-1.82%
Cc1ccc(C)c(-n2c(SCC(=O)O)nc3sc4c(c3c2=O)CCCC4)c1	-1.01%
CC(C)C(=O)Nc1oc(-c2ccccc2)cc1C#N	-1.13%
CCOC(=O)C1CCN(S(=O)(=O)c2ccc3c(c2)N(C(C)=O)CCO3)CC1	-1.19%
CC1(C)N=C(N)NC(Nc2ccc(Cl)cc2)=N1	-1.4%
COc1ccc(C(=O)NC2=NCCS2)c(OC)c1	1.63% (active)
CC(=O)Nc1ccc(S(=O)(=O)Nc2nccc(/C=C/c3ccccc3F)n2)cc1	-0.24%
CCCn1cc(SCC(N)=O)c2ccccc21	-0.92%
CCC(=O)OCCCN1C(=O)CCC12CCC(c1ccccc1)CC2 (stereo not drawn)	-0.68%
Cc1cccc(C(=O)Nc2c(-c3ccc(F)cc3)nc3ncccn23)c1	-1.19%
O=C(CSc1nc2ccccc2s1)NN=Cc1ccc(O)cc1O	-1.4%
CCn1c2ccccc2c2cc(NC(=O)CSc3nnc(-c4ccccc4)n3-c3ccc(C)cc3)ccc21	-1.2%
Cc1ccc(-n2c(COc3ccccc3)nnc2SCC(=O)Nc2ccc3c(c2)OCCO3)cc1	-1.43%

SMILES	activation
Cn1c(=NC(=O)c2ccco2)sc2cccc(F)c21	2.16% (active)
COC(=O)C1CN(CC(C)C)CCS(=O)(=O)N1Cc1ccc(F)cc1 (stereo not drawn)	-1.13%
Cc1cccc(NC(=O)/C=C/c2ccc3c(c2)OCO3)n1	1.53% (active)
COc1ccc(C(=O)O)cc1S(=O)(=O)NC1CCN(Cc2ccccc2)CC1	-1.42%
CCN(CCNC(=O)C1=C(C)C(=O)OC12CCC(C)CC2)c1ccccc1 (stereo not drawn)	3.96% (active)
COc1ccc(C2Nc3ccccc3C(=O)N2Cc2cccs2)cc1COc1c(C)cccc1C (stereo not drawn)	-0.82%
Nn1c(SCC(=O)Nc2nccs2)nnc1-c1ccco1	0.9% (active)
NC(=O)C1(N2CCCCC2)CCN(C(=O)c2ccc(C#Cc3ccccc3)o2)CC1	-1.3%
O=C(NCCc1ccc(C(F)(F)F)cc1)c1ccc2c(c1)OCO2	-1.42%
COc1ccnc(Oc2ccccc2)n1	-0.92%
COC(=O)C1CN(Cc2cn(Cc3ccc(F)cc3)nn2)CCS(=O)(=O)N1Cc1ccc(Cl)cc1 (stereo not drawn)	-2.03%
Brc1ccc(C2CC(c3ccccc3)=Nc3ccccc3N2)cc1 (stereo not drawn)	0.69%
O=C(N/N=C/c1sc(N2CCCCC2)nc1-c1cccs1)c1cccnc1	-1.2%
CCn1c(SCC(=O)Nc2nccs2)nnc1-c1ccco1	-1.06%
c1ccc(-c2csc(N3CCc4ccccc4C3)n2)cc1	0.8%
Cc1ccc(OCc2nnc(SC3CCc4ccccc4C3=O)n2C)cc1 (stereo not drawn)	-0.36%
COc1ccccc1C(=O)N/C(=C/c1ccco1)C(=O)Nc1ccc(C(=O)O)cc1	1.14% (active)
CC(C)(O)C#Cc1ccc(C(=O)N2CCC(C(N)=O)(N3CCCCC3)CC2)cc1	1.03% (active)
COc1ccc(N2CCN(CCNS(=O)(=O)c3ccc([N+](=O)[O-])cc3)CC2)cc1	-1.33%
CCOC(=O)c1ccccc1NC(=O)c1c(N)n(C)c(=O)[nH]c1=O	-0.82%
COC(=O)[C@]12C[C@H](CC(=O)N3CCN(C(=O)C4CC4)CC3)C(=O)N(CCC3=CCCCC3)C1=C[C@H](C(C)C)O[C@@H]2C1CC1	-1.07%
COc1c(N2CCN(C(=S)Nc3ccccc3F)C(C)C2)c(F)cc2c(=O)c(C(=O)O)cn(C3CC3)c12 (stereo not drawn)	-0.28%
